Test results as given in PubChem BioAssay AID1117319 (Southern Research Institute, 2015).
Hit rate of the full screen: of about 260,000 compounds, about 1,500 (0.58%) were called active. Another 5% or so got no clear call; they are omitted.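 Rule for the calls: active = inhibition above a set limit at one or more doses, reproduced on every date tested; inconclusive = results disagree between test dates, or hit never tested in dose response; inactive = the rest.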 Only a sample is shown. Entries with a potency or affinity are not part of this list.

Biological target: Virion infectivity factor (Human immunodeficiency virus type 1 group M subtype B (isolate BH10)) + Virion infectivity factor (Human immunodeficiency virus type 1 group M subtype B (isolate BRU/LAI)) + Virion infectivity factor (Human immunodeficiency virus type 1 group M subtype B (isolate PCV12)) + Virion infectivity factor (Human immunodeficiency virus type 1 group M subtype B (isolate HXB2)) + DNA dC->dU-editing enzyme APOBEC-3G (Homo sapiens) (UniProt P69720+P69721+P69722+P69723+Q9HC16)
Test: HIV-1 Vif–A3G interaction blockers – biochemical, TR-FRET, GST-Vif 1-94, biotin-A3G peptide, dose response retest, primary screen (AID 1117319);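 note: Vif residues 1-94 fused to GST binding biotinylated APOBEC3G peptide 110-148; 0% = full assay without inhibitor and 100% = GST in place of GST-Vif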
Conditions: TR-FRET GST-Vif / biotin-A3G peptide binding; stronger effect = higher value

inhibition, inactive:
CC(C)CCNC(=O)C(=O)NCc1ccccc1 21.7%
COc1ccc(NC(=O)COC(=O)CCSc2ccccc2)cc1 -0.53%
COc1ccc(NC(=O)CCSc2ccc(F)cc2)cc1 29.9%
CC(=O)c1ccc(OCc2cc(C(=O)N3CCC[C@H]3CO)no2)cc1 1.22%
CCn1c(COc2ccc3c(c2)OCO3)nnc1SCC(=O)O -4.1%
CCn1c(COc2ccc3c(c2)OCO3)nnc1SCC(=O)c1ccccc1 9%
O=C(/C=C/c1ccccc1Cl)Nc1ccccc1 -7.35%
COCCOc1ccc(C(F)(F)F)cc1N 16.5%
Nc1cc(OCC(F)(F)F)cc(OCC(F)(F)F)c1 2.81%
C=CCSc1nc2c(c(=O)[nH]c(=O)n2C)n1Cc1ccc(C)cc1 1.91%
CN1c2ccsc2/C(=N/Nc2ccc(F)cc2)CS1(=O)=O 12.5%
CN(C)c1ccc(NC(=O)CSc2nc3ccccc3c(=O)n2CC2CCCO2)cc1 (stereo not drawn) 1.51%
Cc1cc(NC(=O)CSc2nc3ccccc3c(=O)n2C2CCCC2)no1 3.03%
CCOC(=O)N1CCN(C(=O)CN(CC)S(=O)(=O)c2cc(C)ccc2OC)CC1 -2.01%
CC(=O)Nc1ccc2c3c(ccc([N+](=O)[O-])c13)CC2 1.46%
O=[N+]([O-])c1ccccc1Nc1ccccc1[N+](=O)[O-] -5.54%
COc1ccc(CCC(=O)N2CCCSC2=Nc2ccc(C(C)=O)cc2)cc1 11.6%
O=C(O)c1cccc2c1-c1ccc(Cl)cc1C2 -7.17%
O=C1Cc2cc(O)ccc2O1 -1.58%
Cc1cc2c(OCC(O)CN3CCCC3)cccc2[nH]1 (stereo not drawn) 2.52%
O=C(CCCc1cccs1)Nc1nc2c(s1)CCCC2 12.6%
CCOC(=O)c1ccc(NS(=O)(=O)c2ccc3c(c2)oc(=O)n3C)cc1 69.3%
CCOC(=O)c1ccc(NS(=O)(=O)c2ccc3[nH]c(=O)[nH]c3c2)cc1 5%
Cc1[nH]ccc(=O)c1OCc1ccccc1 6.47%
O=C(O)c1cc(OCc2ccccc2)cc(OCc2ccccc2)c1 1.18%
CCOc1cc(/C=C2/SC(=S)N(Cc3ccccc3)C2=O)ccc1O 6.48%
Cc1ccc(NC(=O)CSc2nnc(CNC(=O)c3ccco3)n2C)cc1C -4.15%
O=C(COC(=O)C1CC2CCCC(C1)C2=O)NNC(=O)c1ccccc1Br (stereo not drawn) -2.58%
